Screening results (PubChem BioAssay)
Pol iota inh = blocks human DNA polymerase iota activity; Pol iota fluorescent replication assay, 10 min; Potency, µM (highest dose often 115 µM), inactives show top-dose activity, negative = inhibition, usual class: inhibitors; 390,000 compounds, 1% hits; AID 588590
Target sequence (Q9UNA4 whole entry, looked up): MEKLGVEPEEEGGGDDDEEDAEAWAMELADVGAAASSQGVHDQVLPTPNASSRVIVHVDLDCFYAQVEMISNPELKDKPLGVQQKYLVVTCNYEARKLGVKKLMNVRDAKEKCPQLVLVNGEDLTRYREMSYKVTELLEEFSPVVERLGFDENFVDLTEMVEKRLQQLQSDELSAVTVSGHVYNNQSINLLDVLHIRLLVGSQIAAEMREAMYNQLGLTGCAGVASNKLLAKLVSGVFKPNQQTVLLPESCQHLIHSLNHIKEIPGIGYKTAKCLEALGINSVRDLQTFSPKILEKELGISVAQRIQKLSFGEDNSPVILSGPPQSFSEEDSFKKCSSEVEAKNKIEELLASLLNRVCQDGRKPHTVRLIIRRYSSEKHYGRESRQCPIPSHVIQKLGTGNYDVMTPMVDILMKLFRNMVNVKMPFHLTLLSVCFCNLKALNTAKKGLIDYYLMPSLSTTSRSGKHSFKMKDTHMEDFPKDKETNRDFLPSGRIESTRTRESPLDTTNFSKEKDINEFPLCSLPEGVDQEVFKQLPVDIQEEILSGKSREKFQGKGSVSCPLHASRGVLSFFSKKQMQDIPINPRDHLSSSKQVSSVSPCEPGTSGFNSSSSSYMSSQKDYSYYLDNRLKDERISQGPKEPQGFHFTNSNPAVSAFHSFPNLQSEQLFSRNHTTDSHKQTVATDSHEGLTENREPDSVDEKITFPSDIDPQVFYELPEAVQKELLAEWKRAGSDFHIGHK
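Pol iota at 10 nM preincubated 15 min with compounds at room temperature; reaction started with fluorescent substrate, 50 nM final. Fluorescence read kinetically at 0 and 10 min; buffer-only wells as negative control.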
Pol eta inh-1 = blocks human DNA polymerase eta activity | Potency, µM (highest dose often 114 µM), without a hit: top-dose activity change, negative = inhibition, most hits filed as inhibitors | recombinant Pol eta, fluorescent DNA replication assay | Q9Y253 | 390,000 compounds, 1.2% hits | AID 588591; further: on the % scale 0 is the no-effect control and ±100 the full control effect
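Pol eta (10 nM) was preincubated with compounds for 15 min at room temperature, after which fluorescent replication substrate (50 nM final) was added to start the reaction. Fluorescence was read kinetically at 0 and 10 min.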
APE1 inh = blocks human APE1 abasic DNA cleavage; P27695; recombinant APE1, TAMRA/BHQ-2 abasic DNA cleavage fluorescence; Potency, µM (titrated, usually from 65.8 µM), without a hit: at the highest dose activity change, negative = inhibition, hits mostly inhibitors; 350,000 compounds, 0.35% hits;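 further: plate controls were vehicle for no effect and reference inhibitor for full effect; nearly all actives have a fitted effect of over 55% in size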
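Incision of a quenched TAMRA/BHQ-2 THF abasic-site duplex (50 nM) by 0.75 nM APE1, after 15 min compound preincubation, measured as fluorescence increase over three 60 s reads. Values normalized to buffer, DMSO and NSC13755 control wells.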
L3MBTL1 inh-1 = blocks human L3MBTL1 | Q9Y468 | AlphaScreen L3MBTL1–H3K9me1 peptide binding | Potency, µM (doses to about 57.1 µM), without a hit: at the top dose activity, negative = inhibition, most hits filed as inhibitors | 230,000 compounds, 0.66% hits | AID 485360; further: on the % scale 0 is the no-effect control and ±100 the full control effect; nearly all actives have a fitted effect of over 60% in size
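Displacement of a biotinylated histone H3(1-15) peptide monomethylated at Lys9 (75 nM) from L3MBTL1 (50 nM) was measured by AlphaScreen after a 30 min room-temperature compound incubation; cefsulodin titration served as intraplate control.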
POLK inh = blocks human DNA polymerase kappa activity. Q9UBT6. purified Pol kappa, fluorescent DNA synthesis assay, 10 min. Potency, µM (highest dose often 107 µM), inactives show at the top dose activity, negative = inhibition, actives largely listed as inhibitors. 400,000 compounds, 0.53% hits; further: on the % scale 0 is the no-effect control and ±100 the full control effect
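First, compounds were pin-transferred onto 10 nM Pol kappa. After 15 min at room temperature, substrate was added to 50 nM final. Fluorescence was then measured kinetically at 0 and 10 min.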
POLB inh = inhibitors of human DNA polymerase beta. P06746. Potency, µM (series often up to 114 µM), inactives show at the highest dose activity change, negative = inhibition, most hits filed as inhibitors. 340,000 compounds, 1.3% hits. Pol beta primer extension/strand displacement, fluorescence kinetic. AID 485314; further: on the % scale 0 is the no-effect control and ±100 the full control effect
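Human Pol beta at 10 nM; strand-displacement substrate 50 nM final. Compound exposure 15 min at room temperature before start, reaction 10 min at room temperature.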
L3MBTL1 inh-2 = L3MBTL1 binding inhibition validated | shares compounds with L3MBTL1 inh-1 | L3MBTL1 methyl-lysine binding inhibition, biochemical qHTS | Potency, µM, most hits filed as inhibitors | 500 compounds, 91% hits; further: nearly all actives have a fitted effect of over 70% in size
AlphaScreen ctr2 = interferes with AlphaScreen signal in L3MBTL1 counterscreen; Potency, µM (top dose mostly 57.1 µM), inactives show at the top dose activity change, negative = inhibition, usual class: inhibitors; AlphaScreen counterscreen, signal inhibition; 500 tested, under 10 active; shares compounds with L3MBTL1 inh-1; further: 0% is about no effect
TbPGK inh = TbPGK inhibition, hit validation | shares compounds with POLK inh | TbPGK coupled GAPDH assay, Kinase-Glo luminescence | Potency, µM (top dose mostly 57.5 µM), without a hit: at the top dose activity change, negative = inhibition, hits mostly inhibitors | 500 compounds, 79% hits; further: on the % scale 0 is the no-effect control and ±100 the full control effect; nearly all actives have a fitted effect of over 65% in size
Pol iota confirm = Confirm cherry-picked inhibitors of human polymerase iota. Potency, µM, actives largely listed as inhibitors. AID 720496. shares compounds with POLK inh. 1,500 compounds, 77% hits. Pol iota primer extension, TAMRA/BHQ fluorescence
Pol eta inh-2 = confirmation of human DNA polymerase eta inhibitors; shares compounds with Pol eta inh-1; Pol eta primer extension, TAMRA/BHQ fluorescence, 10 min; Potency, µM, actives largely listed as inhibitors; 2,600 compounds, 64% hits; AID 720502
Numbers without * were called inactive; ? = inconclusive; nt = no result given; [ ] = another dose, or the depositor's remark. Most compounds without a hit are left out; they make up all but 2.5% or so of the library. The call rests on the fitted dose curve; in most records, active means well fitted curve in the direction sought with a large enough effect; inconclusive means small, poorly fitted or top-dose-only effect, or another doubt; inactive means no such curve, though single readings can be large; an effect the other way counts as inactive or inconclusive. Potency means the concentration at half of the fitted maximal effect.

SMILES	Pol iota inh	Pol eta inh-1	APE1 inh	L3MBTL1 inh-1	POLK inh	POLB inh	others
CCOC(=O)c1c(C)[nH]c(C)c1S(=O)(=O)N(C)CC(=O)NCc1ccc(Cl)cc1	20%	-15%	nt	nt	-6%[60.1 µM]	1%
CN(C)c1ccc(-c2nc3ccccn3c2/N=C/c2ccc(Br)cc2)cc1	5%	-12%	-2%	?	-11%	-1%	TbPGK inh=?
COC(=O)[C@@H]1C[C@@]2(O)[C@@H](O)[C@@H](O)[C@@H](O)C[C@H]2N1Cc1ccc(C(C)(C)C)cc1	nt	nt	-1%	nt	nt	nt
COCCN(C(=O)COC(=O)Cc1coc2cc(C)ccc12)c1c(N)n(Cc2ccccc2)c(=O)[nH]c1=O	35µM*	20µM*	-33%	25µM*	?	nt	L3MBTL1 inh-2=27*;AlphaScreen ctr2=1%;Pol eta inh-2=60*
COc1ccc(CNC(=O)c2cnc3sc(N4CCOCC4)nn3c2=O)cc1	?	-4%	nt	nt	?	4%
COc1cc(/C=N/NC(=O)CSc2ccccn2)ccc1O	-16%	-3%	1%	-3%	-5%	?
COc1cc(/C=N\NC(=O)c2ccc(-c3ccccc3)cc2)cc(OC)c1OC(C)=O	3%	-3%	-6%	nt	-24%	?
CCCSC(=S)c1c(C)[nH]n(-c2ccccc2)c1=O	32%	-5%	8%	-22%	10%	23%
Cc1ccccc1C(=O)Nc1ccc2c(C#N)c3nc4ccccc4nc3n2c1	40%	10µM*	?	?	-27%	?	Pol iota confirm=?
O=C(Oc1c(CN2CCOCC2)cc(Cl)c2cccnc12)c1ccccc1Cl	83%	-25%	5%	14µM*	4%	-7%	L3MBTL1 inh-2=27*;AlphaScreen ctr2=-16%
O=C(COc1ccccc1-c1ccccc1)N/N=C/c1cccc2ccccc12	2%	-4%	4%	-2%	-19%	?
Cc1ccc2nc(-c3ccc4c(c3)OCCO4)cn2c1	29%	-17%	?	-12%	-1%	-11%
NS(=O)(=O)c1ccc(CCNC(=O)CCn2c(=O)c3cccn3c3cccnc32)cc1	21%	-7%	nt	nt	-4%	?
Cc1nnc(NC(=O)C2CCN(S(=O)(=O)c3ccc(F)c(Cl)c3)CC2)o1	40%	2%	-16%	35µM*	-11%	nt	L3MBTL1 inh-2=?;AlphaScreen ctr2=-6%
O=C(O)CNc1ccccc1C(=O)O	?	20µM*	-6%	22µM*	-66%	-80%	L3MBTL1 inh-2=3*;AlphaScreen ctr2=1%;Pol eta inh-2=60*
Cc1ccc(-c2nc3c(c(=O)[nH]c(=O)n3Cc3ccccc3)n2C)o1	11µM*	11µM*	22µM*	10µM*	?	10µM*	L3MBTL1 inh-2=3.4*;AlphaScreen ctr2=16%;Pol iota confirm=?;Pol eta inh-2=76*
COc1ccc2nc(-c3ccccc3)[nH]c(=O)c2c1	-21%	2%	nt	nt	-14%	nt
CC1=NN(c2nc(-c3ccc(C)cc3)cs2)C(=O)C1N=Nc1ccccc1O (stereo not drawn)	-21%	10%	5%	12%	-14%	35%
CN(c1ccccc1)c1ccc(/C=C(\CCC(=O)O)c2nc3ccccc3s2)cc1[N+](=O)[O-]	22µM*	8.9µM*	?	28µM*	?	8.9µM*	L3MBTL1 inh-2=24*;AlphaScreen ctr2=?;Pol iota confirm=27*;Pol eta inh-2=67*
COc1ccc2c(c1)c(=O)oc1c(C)c(OCc3cc(C(=O)O)oc3C)ccc12	35µM*	14µM*	14%	35µM*	79µM*	35µM*	L3MBTL1 inh-2=11*;AlphaScreen ctr2=4%;Pol iota confirm=?;Pol eta inh-2=?
CC(=O)c1ccc(NC(=O)CSc2nnc(-c3ccco3)c(-c3ccco3)n2)cc1	?	22µM*	16%	25µM*	14µM*	20µM*	L3MBTL1 inh-2=15*;AlphaScreen ctr2=?
Cc1ccc(NC(=O)CSc2nc3ccccc3c3nc(CCn4c(C)nc5ccccc54)nn23)cc1F	79µM*	?	nt	nt	-11%[60.1 µM]	?	Pol iota confirm=?
CC(OC(=O)Cn1cnc2c1c(=O)n(C)c(=O)n2C)C(=O)N(C)c1ccccc1 (stereo not drawn)	7%	5%	14%	-1%	-4%	nt
O=C(C[C@@H]1C/C=C\C[C@H](Cc2ccc(F)cc2)C(=O)OCCNC1=O)NCCO	28%	-22%	4%	5%	-6%	nt
O=C1NC(=O)/C(=C/c2ccc(-c3cc(C(=O)O)ccc3Cl)o2)S1	40µM*	20µM*	-20%	7.1µM*	56µM*	32µM*	L3MBTL1 inh-2=8.4*;AlphaScreen ctr2=-6%;Pol eta inh-2=?
SMILES	Pol iota inh	Pol eta inh-1	APE1 inh	L3MBTL1 inh-1	POLK inh	POLB inh	others
O=C1Cc2ccccc2C1=C1C=c2ccccc2=C1	-7%	nt	nt	nt	-32%	nt
Cc1cc(NS(=O)(=O)c2ccc(Nc3nc(-c4ccc(C)c(C)c4)cs3)cc2)no1	-15%	?	1%	-12%	-5%	?
COc1ccc(-c2noc(CNS(=O)(=O)c3ccccc3)n2)cc1	?	-11%	-1%	nt	-4%	8%
C=CCn1c(SCC(=O)c2ccc(O)c(O)c2)nnc1-c1ccc(OC)cc1	50µM*	10µM*	-32%	8.9µM*	45µM*	nt	L3MBTL1 inh-2=13*;AlphaScreen ctr2=0%;Pol iota confirm=?;Pol eta inh-2=?
O=c1onc2n1-c1cc(Br)ccc1OC2	-7%[58.9 µM]	3%[57.1 µM]	-1%	nt	7%[60.1 µM]	-10%[57.1 µM]
Oc1ccc(C=Nc2ccc(N3CCOCC3)cc2)c(O)c1	?	14µM*	-5%	nt	-41%	4%	Pol iota confirm=?;Pol eta inh-2=?
CCOc1cc(C=O)cc(N=Nc2cccc([N+](=O)[O-])c2)c1O	23%	-14%	4%	-15%	-23%	-1%
Cc1cc(C(=O)COC(=O)c2cc(Cl)c(O)c(Cl)c2)c(C)n1C	20µM*	16µM*	-22%	28µM*	79µM*	nt	L3MBTL1 inh-2=4.7*;AlphaScreen ctr2=?;Pol eta inh-2=?
